An excerpt weighted towards active compounds, which were near 17% of everything screened.
HepG2 viability – qHTS for Inhibitors of TGF-b: Cytotox Counterscreen; AID 588856, 2011; Potency, µM (highest dose often 46.1 µM), actives largely listed as cytotoxic; hit rate 0.76% among 410,000; HepG2 CAGA-GFP viability, ATP luminescence, 18 h
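HepG2 CAGA-GFP cells (1000/well, DMEM with 1% FBS) received compound, then TGF-beta at 500 pg/mL final, and were incubated 18 hours at 37 degrees C. Viability was read by CellTiter-Glo luminescence. Media-only wells were set as complete cell-killing and DMSO as no toxicity.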
TDP1 cell noCPT – qHTS for Inhibitors of human tyrosyl-DNA phosphodiesterase 1 (TDP1): qHTS in cells in absence of CPT | DT40 Tdp1-/- hTDP1 cells, no CPT, ATP luminescence, 48 h | Potency, µM (doses to about 46.2 µM), most hits filed as inhibitors | AID 686978, 2013 | hit rate 15% among 420,000; note: nearly all actives have a fitted effect of over 55% in size
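No-CPT arm: Tdp1-/-;hTDP1 DT40 cells (400/well) plus compounds, incubated ≥48 hr at 37 °C. Readout CellTiter-Glo luminescence.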
ATXN viability – Viability Counterscreen for Primary qHTS for Inhibitors of ATXN expression; S2 cells (HEK-293 line with an ATXN2-luciferase reporter) viability, CellTiter-Fluor protease fluorescence, 24 h; Potency, µM (titrated, usually from 56.7 µM), usual class: cytotoxic; hit rate 0.49% among 400,000; AID 651635, 2014; note: nearly all actives have a fitted effect of over 40% in size
ATXN2 expr inh – Primary qHTS for Inhibitors of ATXN expression | HEK-293 ATXN2-luciferase reporter, luminescence, 24 h | Potency, µM (highest dose often 57 µM), most hits filed as inhibitors | hit rate 0.72% among 360,000; note: nearly all actives have a fitted effect of over 55% in size
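qHTS (up to 57 uM final) was run with 24 h compound exposure of reporter cells at 37 °C. Each well was multiplexed: SteadyGlo luminescence measured ATXN2-luciferase expression after a fluorogenic Gly-Phe-AFC viability readout (25 uM final).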
TGFb inhibitor – qHTS for Inhibitors of TGF-b; Potency, µM (top dose mostly 46.1 µM), actives largely listed as inhibitors; HepG2 CAGA-GFP TGF-b/SMAD3 reporter, GFP fluorescence, 18 h; TGF-beta stimulated, 500 pg/mL final; hit rate 1.2% among 410,000; note: nearly all actives have a fitted effect of over 65% in size
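Inhibition of TGF-beta-driven CAGA-GFP reporter expression in HEPG2 cells is measured by cellular GFP fluorescence after 18 h stimulation with 500 pg/mL recombinant TGF-beta in 1% FBS medium at 37 degrees C.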
TDP1 cell CPT – qHTS for Inhibitors of human tyrosyl-DNA phosphodiesterase 1 (TDP1): qHTS in cells in presence of CPT; hit rate 12% among 420,000; Potency, µM (series often up to 46.2 µM), most hits filed as inhibitors; AID 686979, 2013; chicken DT40 Tdp1-/-;hTDP1 cells + 20 nM CPT, ATP luminescence, 48 h; note: nearly all actives have a fitted effect of over 55% in size
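Chicken DT40 Tdp1-/- cells stably complemented with human TDP1 were seeded at 400 cells/well in medium containing 20 nM camptothecin, exposed to pin-transferred compounds, and grown at 37 °C for at least 48 hr. Viability was read as ATP luminescence.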
Hits are given with their value; n = inactive; u = inconclusive; x = not tested or not shown; ! = a repeat was not active; [ ] = dose if it differs, or a comment. Calls come from the whole dose curve; as a rule, active = well fitted curve in the direction sought with a large enough effect; inconclusive = small, poorly fitted or top-dose-only effect, or another doubt; inactive = no such curve, though single readings can be large; an effect the other way counts as inactive or inconclusive.

SMILES	HepG2 viability	TDP1 cell noCPT	ATXN viability	ATXN2 expr inh	TGFb inhibitor	TDP1 cell CPT
COC(=O)c1ccccc1NC(=O)COC(=O)Cc1ccc(S(=O)(=O)N2CCOCC2)s1	n	n	n	n	n	n
OC(c1cccnc1)c1ccc2c(c1)CN(Cc1cccc3c1OCO3)CCO2 (centres undefined)	x	n	n	x	x	n[9.04 µM]
Cc1cccc(-c2noc(-c3ccno3)n2)c1	n	n	n	x	n	n
CCN1CCN(C(=O)c2cc(COc3ccc(F)c(F)c3)on2)[C@@H](C)C1=O	n	21µM	u	x	n	15µM
COc1ccc(N2CCN(C(=O)c3ccc(COc4ccc([N+](=O)[O-])cc4)o3)CC2)cc1	n	10.3µM	u	u	n	10.3µM
CC1=C(C#N)C(NC(=O)c2ccccc2)(C(F)(F)F)C(=O)N1 (centres undefined)	n	n	n	n	n	n
CCCn1c(=NC(=O)CCS(=O)(=O)c2ccccc2)sc2cc(S(N)(=O)=O)ccc21	n	21µM	n	n	n	21µM
COc1ccc(OC)c(CN2CCCC(c3nc(C)ncc3-c3ccc(F)cc3)C2)c1 (centres undefined)	x	u	n	x	x	21µM
CCC(C)[C@H](N)c1nnc(SCc2cccc(F)c2)o1 (some centres undefined)	n	n	n	n	n	n
COc1ccc(Nc2nc(C)cc(C)c2C(N)=O)cc1OC	n	n	n	n	n	n
O=C(CSc1nc2ccccc2nc1Cc1ccc(Cl)cc1)N1CCCCC1	n	16.4µM	x	x	u	u
CCCCCNC(=O)C(c1cc2ccccc2o1)n1c(=O)c(-c2ccco2)nc2ccccc21 (centres undefined)	x	16µM	x	x	x	u
O=C(CNc1cccc(Cl)c1)NNC(=S)NCc1ccccc1	n	23µM	n	n	n	u
CCCCCCCCCC1NC(C(=O)O)Cc2c1[nH]c1ccccc21 (centres undefined)	n	n	n	x	n	n
CC1(c2ccccc2)NC(=O)N(CC(=O)Nc2ccccc2N2CCCCC2)C1=O (centres undefined)	n	u	n	n	u	u
Cc1ccc(C2CC(=O)N(Cc3ccccc3)c3c2c(C)nn3-c2nc(C)cc(C)n2)cc1 (centres undefined)	n	u	u	n	n	u
O=C(CCCCC(=O)NNC(=O)COc1ccccc1)NNC(=O)COc1ccccc1	n	n	n	n	n	n
CC(C)OC(=O)c1cc2c(ccn2C)n1CC(=O)N1CCC(Cc2ccccc2)CC1	n	20.6µM	n	n	u	u
COc1ccccc1NC(=O)CN(Cc1ccco1)C(=O)c1ccc(-n2nc(C)cc2C)cc1	n	16.4µM	n	n	n	u
C[C@H](O)[C@@H]1C(=O)N2CCc3c([nH]c4ccccc34)[C@@H]2C[C@@H]1N(C)Cc1ccc2c(c1)OCO2	n	16µM	n	n	n	u
CC(C(=O)NC1(C#N)CCCCC1)N(C)CC(=O)Nc1ccc(Cl)c(Cl)c1 (centres undefined)	n	18µM	u	x	u	u
O=C(CCl)Nc1cccc2ncccc12	n	9.2µM	x	n	n	8.2µM
Cc1cccc(Cc2ncc(C(F)(F)F)cc2Cl)c1	n	n	n	x	n	n
Cc1ccc(NC(=O)CN2C(=O)COc3ccc(S(=O)(=O)NC4CCCC4)cc32)c(Cl)c1	n	u	u	n	n	n
COc1ccc(-c2nnc(OCc3ccccc3)c3ccccc23)cc1	n	u	n	n	u	u
SMILES	HepG2 viability	TDP1 cell noCPT	ATXN viability	ATXN2 expr inh	TGFb inhibitor	TDP1 cell CPT
COc1cccc(C2C=C(c3ccccc3)Nc3c(C(=O)Nc4ccccc4)cnn32)c1OC (centres undefined)	n	15µM	x	x	n	16µM
COc1ccc2oc(-c3ccc(C)c(NC(=O)COc4cc(C)cc(C)c4)c3)nc2c1	n	5.2µM	n	n	n	7.3µM
Cc1ccc(C2CC(=O)C=C(NCC(C)C)C2)cc1 (centres undefined)	n	21µM	n	n	n	u
COc1cc(S(=O)(=O)Nc2cccc3cn[nH]c23)c(OC)cc1Cl	n	n	n	n	n	n
O=C(NC1CC1)C1CCN(c2ncccn2)CC1	n	n	n	n	n	n
Cc1ccsc1/C=C/c1ccc2ccccc2n1	n	u	n	n	n	u
COC(=O)C1=C(C)NC(C)=C(C(=O)OC)C1c1ccc(OC(=O)c2oc3ccccc3c2C)c(OC)c1	n	u	n	x	n	u
C#CCCc1cscc1/C=[N+](\[O-])c1ccc(C(=O)OCC)cc1	n	u	n	n	n	23µM
CCCNC(=O)C1(C)CCCN(Cc2cccn2C)C1 (centres undefined)	n	n	n	n	n	n
COc1ccc(NC(=O)C(c2ccccc2)N(C)C(=O)/C=C\c2ccc3c(c2)OCO3)cc1 (centres undefined)	n	u	u	n	n	u
COc1ccc(C[C@H]2CN3C(=NC[C@@H]3Cc3ccc(O)cc3)N2CCNC(=O)c2ccc(C)c(Br)c2)cc1	15.8µM	13µM	x	25.1µM	u	13µM
COc1ccc(/C=C/C(=O)OCC(=O)Nc2ccc(N3CCOCC3)cc2)cc1OC	n	n	n	x	n	n
CCOc1ccc(C(=O)N/N=C/c2cccc3cccnc23)cc1	n	9.2µM	n	u	u	10.3µM
O=C(CSc1cn(CCNC(=O)c2ccccc2F)c2ccccc12)Nc1ccc2c(c1)OCCO2	n	16µM	u	n	u	23µM
C[n+]1c2n(c3ccccc31)N=C(c1ccc(-c3ccccc3)cc1)CS2	n	0.52µM	u	x	u	0.58µM
O=C(NCc1ccccc1)c1ccc(C(=O)NCc2ccccc2)cc1	n	n	u	n	n	n
CN(C)CC(C)(C)CNS(=O)(=O)c1ccc(Cl)c(Cl)c1	n	2.3µM!	n	n	n	n
O=S(=O)(c1cccc(Cl)c1)N1CCN(c2nc(-c3cccs3)nc3ccccc23)CC1	n	u	x	x	n	u
COc1ccc(CN2CCN(C(=O)CCC(=O)Nc3nnc(CC(C)C)s3)CC2)cc1F	n	4.6µM	n	x	n	3.3µM
COc1ccc(CNc2oc(/C=C/c3cccc(OC)c3)nc2C#N)cc1	n	23µM	x	n	u	23µM
Cc1ccc(C(=O)OCC(=O)NCC2COc3ccccc3O2)cc1 (centres undefined)	n	n	n	x	n	n
N#Cc1cccc(NC(=O)C2CCN(c3cnccn3)CC2)c1	n	n	n	n	n	n

Compound activity from PubChem.
